In PubChem BioAssay AID504327 (National Center for Advancing Translational Sciences (NCATS), 2011):
The campaign covered roughly 390,000 compounds. About 820 (0.21%) were called active. Roughly 3% stayed inconclusive and do not appear here. Calls follow the shape of the dose curve; as a rule, active = well fitted inhibition curve with a large enough effect; inconclusive = small, poorly fitted or top-dose-only effect, or another doubt; inactive = no such curve, though single readings can be large or run the other way. Many of the other results were omitted from the sample, so actives are more common in it than they were. Non-standard residues stand in square brackets, D forms with d. Residues, ends and D or L forms follow the SMILES beside them. Groups on a side chain read outwards from the residue. *: point of attachment. X1 = CCC(C)C(N)C1=NC(C(=O)*)CS1; Orn = NCCC[CH](N)C(=O)O

target: Histone acetyltransferase KAT2A (Homo sapiens) (UniProt Q92830); assay: qHTS Assay for Inhibitors of GCN5L2; conditions: GCN5L2 HAT assay, ThioGlo1 CoA-SH fluorescence; series mostly up to 58.9 µM; activity change, negative = inhibition: at the top concentration
Sequence (Q92830 whole entry, looked up): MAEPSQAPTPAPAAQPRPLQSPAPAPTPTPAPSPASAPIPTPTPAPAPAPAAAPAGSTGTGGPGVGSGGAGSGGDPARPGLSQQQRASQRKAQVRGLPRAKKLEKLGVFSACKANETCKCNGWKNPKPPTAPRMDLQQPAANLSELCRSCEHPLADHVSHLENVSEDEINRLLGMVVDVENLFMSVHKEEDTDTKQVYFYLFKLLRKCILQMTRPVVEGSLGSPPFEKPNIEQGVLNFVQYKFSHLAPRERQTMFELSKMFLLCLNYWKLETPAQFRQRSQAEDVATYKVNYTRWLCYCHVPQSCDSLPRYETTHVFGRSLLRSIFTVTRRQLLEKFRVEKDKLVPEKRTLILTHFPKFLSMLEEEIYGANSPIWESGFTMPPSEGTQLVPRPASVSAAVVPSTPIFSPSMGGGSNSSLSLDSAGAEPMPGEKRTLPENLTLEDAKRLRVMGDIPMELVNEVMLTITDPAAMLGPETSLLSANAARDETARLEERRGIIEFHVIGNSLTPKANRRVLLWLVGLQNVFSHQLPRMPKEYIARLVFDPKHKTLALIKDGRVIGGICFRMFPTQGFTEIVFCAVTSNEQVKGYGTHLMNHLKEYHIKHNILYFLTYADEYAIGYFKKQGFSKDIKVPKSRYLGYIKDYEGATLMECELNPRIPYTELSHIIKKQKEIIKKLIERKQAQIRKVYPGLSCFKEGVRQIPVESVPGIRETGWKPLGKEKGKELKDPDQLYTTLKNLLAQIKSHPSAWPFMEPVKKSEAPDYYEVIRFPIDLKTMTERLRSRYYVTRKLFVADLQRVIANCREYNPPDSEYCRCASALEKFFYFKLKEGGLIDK
Excerpt: Histone acetyltransferase (HAT) enzymes transfer a […] group from acetyl-coenzyme A to the epsilon-amino group of conserved lysine residues of N-terminal histone tails. Acetylation results in charge neutralization of this positively charged amino acid, decreasing interactions with the […] backbone and making the DNA more accessible for transcription. HATs have been recognized as an emerging drug target for treatment of cancer, diabetes, asthma, chronic obstructive pulmonary disease, cardiac disease, and viral infection. Protein identified with HAT activity include the […] like 2 (GCN5L2, a.ka. Histone acetyltransferase KAT2A) which acetylates histone H3 at Lys9, 14, 18, 13, and to lesser extent histones H4 and H2B. This activates transcription of the gene by modulating chromatin structure and installing the acetyllysine recognition mark for bromodomain-containing coactivator proteins.
A quantitative high throughput screen was developed to identify small molecule inhibitors. The assay is based on the principle that it measures formation of reduced CoA with the pro-fluorescent maleimide derivative ThioGlo1 that becomes fluorescent upon reaction with the free thiol of CoA.
A large number of artifacts are expected in this primary screen, compounded by the assay format (fluorescent artifacts) and by the high top concentration tested for each substance. This BioAssay data deposition should be used with caution, and counterscreen and secondary assay validation is essential since very few actives from the primary screen are expected to be true inhibitors of GCN5L2.
[2] Yasgar, et al. Compound Management for Quantitative High-Throughput Screening. JALA. 2008 Apr;13(2):79-89.
[3] Inglese, et al. Quantitative high-throughput screening: a titration-based approach that efficiently identifies biological activities in large chemical libraries. Proc Natl Acad Sci. 1;103(31):11473-8. 2006. PMID: 16864780
NIH Molecular Libraries Probe Production Network [MLPCN]
NIH Chemical Genomics Center [NCGC]
Structural Genomics Consortium (SGC)
To each well of a 1,536w plate, 3ul of GCN5L2 (final concentration 20nM, in 50mM HEPES, 0.1mM EDTA (pH 7.5), 0.01% Tween-20 buffer) are added using a Kalypsys dispenser. Only buffer is added to some wells as a control. A Kalypsys pin-tool transferred 23nl of library compound solution in DMSO to each well, as well as the control inhibit garcinol. . Following a 15 min incubation of enzyme with compounds at room temperature, 1ul mixture of ThioGlo1 (50uM final), H3(1-25) peptide (75uM final), and Acetyl-CoA (70uM final) is added. Plates are read immediately on the ViewLux (PerkinElmer) (Ex340nm/Em540nm) for a 0 min read, incubated for 20 min at room temperature, and read again on the ViewLux with the same settings. The initial read was carried out to identify compounds that are potentially fluorescent.
% is scaled to controls: 0 for no effect and ±100 for the full control effect; potency is read from the fitted curve at half-maximal effect.

Row | Structure (SMILES) | activity change, negative = inhibition | Potency
1 | Cc1cnc(CNc2cc(-c3c(C)noc3C)ncn2)cn1 | -10.5% (inactive) | –
2 | O=C(/C=C/c1cccc(F)c1)NC1CC1 | -6.39% (inactive) | –
3 | CC(=O)N1CCN(C(=O)c2cc(-c3ccc(Cl)s3)nc3ccccc23)CC1 | -8.36% (inactive) | –
4 | CCC(C)C(N)C1=NC(C(=O)NC(CC(C)C)C(=O)NC(CCC(=O)O)C(=O)NC(C(=O)NCCCCC2NC(=O)C(CC(N)=O)NC(=O)C(CC(=O)O)NC(=O)C(Cc3cnc[nH]3)NC(=O)C(Cc3ccccc3)NC(=O)C(C(C)CC)NC(=O)C(CCCN)NC2=O)C(C)CC)CS1 (stereo not drawn) (cyclo(DNK([Ile-Glu-Leu-X1])[Orn]IFH); configuration not given here) | 12.2% (inactive) | –
5 | COc1ccc2[nH]cc(CCNc3ncnc4ccc(-c5ccc(C(=O)N(C)C)cc5)cc34)c2c1 | -4.79% (inactive) | –
6 | CC(CCC(=O)O)C1CCC2C3C(O)C[C@@H]4CC(O)CC[C@@]4(C)C3CC[C@@]12C (stereo partly drawn) | – | inactive
7 | COc1c2c(cc3occ(-c4ccc5c(c4)OCO5)c(=O)c13)OC(C)(C)C=C2 | -15.3% (inactive) | –
8 | COC(=O)N1CCC[C@@]2(CCN(C(=O)NC(C)C)C2)C1 | -1.27% (inactive) | –
9 | COc1ccc(N2CCN(S(=O)(=O)c3ccc(-c4coc(C)n4)cc3)CC2)cc1 | -1.94% (inactive) | –
10 | O=C(O)C(O)[C@@](O)(Cc1ccc(O)cc1)C(=O)O (stereo partly drawn) | 1.54% (inactive) | –
11 | COc1cccc(-c2cc(NCCc3c[nH]c4ccc(OC)cc34)ncn2)c1 | -21.1% (inactive) | –
12 | COCCNc1ncnc2ccc(-c3cccnc3)cc12 | -18.5% (inactive) | –
13 | Cc1cc(N(C)C)nc(Cl)n1 | -23.2% (inactive) | –
14 | CC(=O)NC(=O)c1ccccc1O | -2.65% (inactive) | –
15 | COCC(=O)N1CCC2(CCCN(c3ccccc3)C2)CC1 | 3.62% (inactive) | –
16 | COCCNC(=O)Nc1ccc2nc(-c3ccco3)c(-c3ccco3)nc2c1 | – | 17.8 µM (active)
17 | Oc1ccc(Cl)c2c1CCC2 | -11.3% (inactive) | –
18 | Cc1ccc(-c2nn(-c3ccccc3)cc2/C=C2\SC(=S)N(CCCCCC(=O)O)C2=O)o1 | – | 25.1 µM (active)
19 | CC[C@H](C)[C@H](NC(=O)[C@H](CCCNC(=N)N)NC(=O)[C@H](CCCNC(=N)N)NC(=O)[C@H](CC(C)C)NC(=O)[C@H](Cc1ccccc1)NC(=O)CNC(=O)CNC(=O)[C@@H](N)Cc1ccc(O)cc1)C(=O)N[C@@H](CCCNC(=N)N)C(=O)N1CCC[C@H]1C(=O)N[C@@H](CCCCN)C(=O)N[C@@H](CC(C)C)C(=O)N[C@@H](CCCCN)C(=O)N[C@@H](Cc1c[nH]c2ccccc12)C(=O)N[C@@H](CC(=O)O)C(=O)N[C@@H](CC(N)=O)C(=O)N[C@@H](CCC(N)=O)C(=O)O | 21.9% (inactive) | –
20 | Cc1ccccc1-c1ccc(C(=O)O)s1 | -15.4% [at 135 µM] (inactive) | –
21 | CC1CC2C3CCC4=CC(=O)C=C[C@]4(C)[C@@]3(F)[C@@H](O)C[C@]2(C)[C@@]1(O)C(=O)CO (stereo partly drawn) | -2.41% (inactive) | –
22 | O=C(Nc1ccccc1)N[C@H]1C[C@H](C(=O)O)Nc2cc(Cl)cc(Cl)c21 | – | inactive

Row | Structure (SMILES) | activity change, negative = inhibition | Potency
23 | CC1CC[C@@]23CCC4(C)[C@@]5(C)CCC6C(C)(C)C(O)CC[C@@]6(C)C5C=C[C@@]4(OC2=O)C3C1C (stereo partly drawn) | -10.8% (inactive) | –
24 | COc1ccc(CNC(=O)C(Cc2ccccc2)n2cccc2)cc1 (stereo not drawn) | -4.02% (inactive) | –
25 | CC(=O)CC(c1ccccc1)C1C(=O)Oc2ccccc2C1=O (stereo not drawn) | -14.4% (inactive) | –
26 | Oc1c(Cl)cc(Cl)c(Cl)c1Cc1c(O)c(Cl)cc(Cl)c1Cl | – | 12.6 µM (active)
27 | O=c1cc(-c2ccc(O)cc2)oc2c([C@@H]3O[C@H](CO)[C@@H](O)[C@H](O)[C@H]3O)c(O)cc(O)c12 | -14.1% (inactive) | –
28 | CCCCOc1ccc(Cn2c(=O)oc3ccc(C)cc32)cc1OC | -18.2% (inactive) | –
29 | C[C@]12CC[C@@H]3C(=CCc4cc(O)ccc43)[C@@H]1CCC2=O | -0.875% [at 21.4 µM] (inactive) | –
30 | N#Cc1cccc(-c2nc3cnc(N4CCNCC4)nc3n(C3CC3)c2=O)c1 | – | 28.2 µM (active)
31 | COc1cc(OC)cc(C(=O)NC(=S)N2CCN(c3ccc(C(F)(F)F)cc3[N+](=O)[O-])CC2)c1 | – | 2 µM (active)
32 | CC(N)(C(=O)O)c1ccc(-c2nn[nH]n2)cc1 (stereo not drawn) | 2.68% (inactive) | –
33 | C[C@@H]1C[C@H]2[C@@H]3C[C@H](F)C4=CC(=O)C=C[C@@]4(C)[C@]3(F)[C@H](O)C[C@]2(C)[C@@]1(O)C(=O)CO | 5.37% [at 21.4 µM] (inactive) | –
34 | CC(C)=CC1C(C(=O)O)C1(C)C (stereo not drawn) | -4.75% (inactive) | –
35 | CCCCC/C=C\C/C=C\CCCCCCCCCC(=O)O | -12.3% (inactive) | –
36 | O=c1c(CCc2ccccc2)nc2cnc(N3CCNCC3)nc2n1Cc1cccs1 | -17.2% (inactive) | –
37 | O=c1c(O)c(-c2ccc(O)cc2)oc2ccccc12 | -23.8% (inactive) | –
38 | C=C1/C(=C\C=C2\CCCC3(C)C2CCC3C(C)/C=C/C(O)C2CC2)CC(O)CC1O (stereo not drawn) | -17% (inactive) | –
39 | NCCCNCCCCN(CCCN)/[N+]([O-])=N/O | -12.4% (inactive) | –
40 | CCN(c1ccccc1)S(=O)(=O)c1cc(C(=O)NCc2ccccn2)ccc1C | -1.59% (inactive) | –
41 | COc1ccc(NC(=O)N2CC3(CCN(C(C)=O)CC3)C2)cc1 | -3.46% (inactive) | –
42 | O=C(Cc1ccccc1)Nc1c(C(=O)N2CCCCCC2)cnn1-c1ccccc1 | -0.211% (inactive) | –
43 | O=C(Nc1c(C(=O)N2CCCCC2)cnn1-c1ccccc1)c1ccco1 | – | 17.8 µM (active)
